Assay results taken from the supplement of paper PMC7411054.

Key:
Experiment in all cases: phenotypically active (imaging signature differs from DMSO and reproducible) at any of 0.3-9 uM (binary (1 = active, 0 = inactive)); higher = active
Settings in all cases: treatment time: 24 h
[1] = tested on: A549-ACTB-RAB5A
How it was run: (§1)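 Phenotypic activity depended on meeting both a deviation and a reproducibility criterion. The fifteen gene-edited A549, HepG2 and WPMY1 reporter lines were treated at 0.3, 1, 3 or 9 µM for 24 h, four wells each, then imaged live with features normalised to solvent control wells. Deviation required ≥3 of 4 wells past the 95th percentile of control Euclidean distances, and reproducibility a median replicate Pearson correlation above the 95th percentile of non-replicates.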

[2] = tested on: A549-CANX-COX4
How it was run: as §1

[3] = tested on: A549-GM130-SQSTM1
How it was run: as §1

[4] = tested on: A549-TP53BP1-CLTA
How it was run: as §1

[5] = tested on: A549-TUBA1B-RELA
How it was run: as §1

[6] = tested on: HepG2-ACTB-RAB5A
How it was run: as §1

[7] = tested on: HepG2-CANX-COX4
How it was run: as §1

[8] = tested on: HepG2-GM130-SQSTM1
How it was run: as §1

[9] = tested on: HepG2-TP53BP1-CLTA
How it was run: as §1

[10] = tested on: HepG2-TUBA1B-RELA
How it was run: as §1

[11] = tested on: WPMY1-ACTB-RAB5A
How it was run: as §1

[12] = tested on: WPMY1-CANX-COX4
How it was run: as §1

[13] = tested on: WPMY1-GM130-SQSTM1
How it was run: as §1

[14] = tested on: WPMY1-TP53BP1-CLTA
How it was run: as §1

[15] = tested on: WPMY1-TUBA1B-RELA
How it was run: as §1

Measured: phenotypically active

CC(C)(C)NC[C@H](O)c1ccc(O)c(CO)c1 [levalbuterol]
inactive: [1] 0 | [2] 0 | [3] 0 | [4] 0 | [5] 0 | [6] 0 | [7] 0 | [8] 0 | [9] 0 | [10] 0 | [11] 0 | [12] 0 | [13] 0 | [14] 0 | [15] 0

COc1cc2c(cc1OC)C(=O)C(CC1CCN(Cc3ccccc3)CC1)C2 (stereo not given) [donepezil]
inactive: [1] 0 | [2] 0 | [3] 0 | [4] 0 | [5] 0 | [6] 0 | [7] 0 | [8] 0 | [9] 0 | [10] 0 | [11] 0 | [12] 0 | [13] 0 | [14] 0 | [15] 0

NNCCc1ccccc1 [phenelzine]
inactive: [1] 0 | [2] 0 | [3] 0 | [4] 0 | [5] 0 | [6] 0 | [7] 0 | [8] 0 | [9] 0 | [10] 0 | [11] 0 | [12] 0 | [13] 0 | [14] 0 | [15] 0

NS(=O)(=O)c1cc2c(cc1Cl)N=CNS2(=O)=O [chlorothiazide]
inactive: [1] 0 | [2] 0 | [3] 0 | [4] 0 | [5] 0 | [6] 0 | [7] 0 | [8] 0 | [9] 0 | [10] 0 | [11] 0 | [12] 0 | [13] 0 | [14] 0 | [15] 0

CN1CCN2c3ncccc3Cc3ccccc3C2C1 (stereo not given) [Mirtazapine]
inactive: [1] 0 | [2] 0 | [3] 0 | [4] 0 | [5] 0 | [6] 0 | [7] 0 | [8] 0 | [9] 0 | [10] 0 | [11] 0 | [12] 0 | [13] 0 | [14] 0 | [15] 0

O=C(/C=C/c1ccc(O)c(O)c1)O[C@@H]1C[C@](O)(C(=O)O)C[C@@H](O)[C@H]1O [Chlorogenic acid]
inactive: [1] 0 | [2] 0 | [3] 0 | [4] 0 | [5] 0 | [6] 0 | [7] 0 | [8] 0 | [9] 0 | [10] 0 | [11] 0 | [12] 0 | [13] 0 | [14] 0 | [15] 0

CC(C)N(CCC(=O)c1ccc2ccccc2c1)Cc1ccccc1
inactive: [1] 0 | [2] 0 | [3] 0 | [4] 0 | [5] 0 | [6] 0 | [7] 0 | [8] 0 | [9] 0 | [10] 0 | [11] 0 | [12] 0 | [13] 0 | [14] 0 | [15] 0

COC(=O)C1=C(C)NC(C)=C(C(=O)OC(C)C)C1c1cccc2nonc12 (stereo not given) [isradipine]
inactive: [1] 0 | [2] 0 | [3] 0 | [4] 0 | [5] 0 | [6] 0 | [7] 0 | [8] 0 | [9] 0 | [10] 0 | [11] 0 | [12] 0 | [13] 0 | [14] 0 | [15] 0

O=C(/C=C/c1ccc(OCc2ccccc2)cc1)c1c(O)cc(OCc2ccccc2)cc1OCc1ccccc1 [4,2,4'-Tribenzyloxy-6'-hydroxychalcone]
inactive: [1] 0 | [2] 0 | [3] 0 | [4] 0 | [5] 0 | [6] 0 | [7] 0 | [8] 0 | [9] 0 | [10] 0 | [11] 0 | [12] 0 | [13] 0 | [14] 0 | [15] 0

O=C(O)c1cc(/N=N/c2ccc(O)c(C(=O)O)c2)ccc1O [olsalazine]
inactive: [1] 0 | [2] 0 | [3] 0 | [4] 0 | [5] 0 | [6] 0 | [7] 0 | [8] 0 | [9] 0 | [10] 0 | [11] 0 | [12] 0 | [13] 0 | [14] 0 | [15] 0

Cc1c(-c2ccccc2)oc2c(C(=O)OCCN3CCCCC3)cccc2c1=O [flavoxate]
inactive: [1] 0 | [2] 0 | [3] 0 | [4] 0 | [5] 0 | [6] 0 | [7] 0 | [8] 0 | [9] 0 | [10] 0 | [11] 0 | [12] 0 | [13] 0 | [14] 0 | [15] 0
